The source of these data is PubChem BioAssay (NCI).

A short description of assay [1]: NCI Yeast Anticancer Drug Screen. Data for the rad50 strain (AID 155).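 Also: 0% = growth of vehicle-only cultures of the same strain.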 The conditions noted are these: S. cerevisiae rad50 strain growth inhibition, hits give high values. The gist of the method:
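A DNA repair-deficient yeast mutant serves as the test organism; compound-induced growth inhibition is calculated against vehicle-treated cells.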

A short description of assay [2]: NCI Yeast Anticancer Drug Screen. Data for the mec2-1 strain (AID 157). The conditions noted are these: S. cerevisiae mec2-1 strain, hits give high values. A digest of the protocol: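 Cells of the genetically defined mec2-1 yeast strain are incubated with test compound. Inhibition of growth is calculated against vehicle-treated controls.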
Assay [3] is described as follows: NCI Yeast Anticancer Drug Screen. Data for the sgs1 mgt1 strain (AID 161).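 Also: 0% = growth of cultures given vehicle only.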 The conditions noted are these: S. cerevisiae sgs1 mgt1 strain, hits give high values. The gist of the method:
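Mutant yeast exposed to compound; growth scored against vehicle-only wells.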

The nature of assay [4]: NCI Yeast Anticancer Drug Screen. Data for the cln2 rad14 strain (AID 165).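 Also: 0% = growth equal to vehicle treated cultures.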 The conditions noted are these: S. cerevisiae cln2 rad14 strain, hits give high values. A digest of the protocol:
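The screen exposed genetically defined yeast (cln2 rad14) to test compounds and scored growth inhibition relative to vehicle-treated controls.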

The nature of assay [5]: NCI Yeast Anticancer Drug Screen. Data for the bub3 strain (AID 167). The conditions noted are these: S. cerevisiae bub3 mutant strain, hits give high values. A digest of the protocol:
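Inhibition values come from growth of compound-treated mutant yeast normalised to vehicle-treated controls.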

Assay [6] is described as follows: NCI Yeast Anticancer Drug Screen. Data for the mlh1 rad18 strain (AID 175). The conditions noted are these: S. cerevisiae mlh1 rad18 strain growth inhibition, hits give high values. The gist of the method:
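Compound-treated yeast growth, normalised to vehicle controls. Strain bears defined DNA repair mutations.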

The mark [7] stands for this setting: at 5.0 µM (retest, dose inferred, filed as 0.5).
The mark [8] stands for this setting: at 50.0 µM (retest, dose inferred, filed as 5.0).

About 79,000 compounds went through this panel and 15% of them were active in at least one assay; those are over-represented in the sample as a whole. A number with no mark means an inactive call. Calls of active or inactive are those of the source. Rule as the data show it: active = growth inhibition above about 70%; inactive = the rest.

As to `Nc1ccc(Sc2c3ccccc3nc3ccccc23)cc1`, the growth inhibition is 19% in assay [1] (setting [7]); 59% in assay [1] (setting [8]); 80.8% (active) in assay [1] (at 50.0 µM); 16% in assay [2] (setting [7]); 34% in assay [2] (setting [8]); 63.3% in assay [2] (at 50.0 µM). Besides, the growth inhibition in assay [3] (setting [7]) is 22%; in assay [3] (setting [8]), 98% (active); in assay [3] (at 50.0 µM), 87.2% (active); in assay [4] (setting [7]), 19%; in assay [4] (setting [8]) it was 96% (active); in assay [4] (at 50.0 µM) it was 71.8% (active). Also, the growth inhibition in assay [5] (setting [7]) was 24%; in assay [5] (setting [8]), 98% (active); in assay [5] (at 50.0 µM), 85% (active); in assay [6] (setting [7]), 18%; in assay [6] (setting [8]), 48%; in assay [6] (at 50.0 µM), 60.1%.
Regarding `Cc1cc(N)c2c(c1O)C(=O)c1ccccc1C2=O`, the growth inhibition in assay [1] (setting [7]) is -2%; in assay [1] (setting [8]), 47%; in assay [1] (at 50.0 µM), 7.5%; in assay [2] (setting [7]), -1%; in assay [2] (setting [8]) it was 26%; in assay [2] (at 50.0 µM), 7.35%. Moreover, the growth inhibition in assay [3] (setting [7]) was -5%; in assay [3] (setting [8]), 39%; in assay [3] (at 50.0 µM) it was -0.6%; in assay [4] (setting [7]) it was 0%; in assay [4] (setting [8]) it was 21%; in assay [4] (at 50.0 µM), 25.1%. For the same molecule, the growth inhibition was -5% in assay [5] (setting [7]); 42% in assay [5] (setting [8]); 20.8% in assay [5] (at 50.0 µM); -3% in assay [6] (setting [7]); 47% in assay [6] (setting [8]); 18.2% in assay [6] (at 50.0 µM).
With `Cc1ccc(-n2cc(-c3ccc(Cl)cc3)c3c(N)ncnc32)cc1`, the growth inhibition in assay [1] (setting [7]) was 37%; in assay [1] (setting [8]), 95% (active); in assay [1] (at 50.0 µM) it was 97.1% (active); in assay [2] (setting [7]), 15%; in assay [2] (setting [8]) it was 97% (active); in assay [2] (at 50.0 µM), 94.8% (active). For the same molecule, the growth inhibition was 60% in assay [3] (setting [7]); 94% (active) in assay [3] (setting [8]); 98.3% (active) in assay [3] (at 50.0 µM); -3% in assay [4] (setting [7]); 96% (active) in assay [4] (setting [8]); 88.3% (active) in assay [4] (at 50.0 µM). Further, the growth inhibition in assay [5] (setting [7]) was 14%; in assay [5] (setting [8]), 97% (active); in assay [5] (at 50.0 µM) it was 92% (active); in assay [6] (setting [7]) it was 30%; in assay [6] (setting [8]) it was 95% (active); in assay [6] (at 50.0 µM), 96.8% (active).
Take `NC(=O)/C(=N\NC(=O)c1cc2ccccc2cc1O)C1C(=O)N(c2ccccc2)N=C1N` (configuration not stated): the growth inhibition in assay [1] (setting [7]) is 15%; in assay [1] (setting [8]), 15%; in assay [1] (at 50.0 µM), 71.5% (active); in assay [2] (setting [7]), 6%; in assay [2] (setting [8]), 6%; in assay [2] (at 50.0 µM), 43.4%. For the same molecule, the growth inhibition is 7% in assay [3] (setting [7]); 7% in assay [3] (setting [8]); 20.7% in assay [3] (at 50.0 µM); 16% in assay [4] (setting [7]); 16% in assay [4] (setting [8]); 11.7% in assay [4] (at 50.0 µM). Moreover, the growth inhibition in assay [5] (setting [7]) was 2%; in assay [5] (setting [8]), 2%; in assay [5] (at 50.0 µM), 50.1%; in assay [6] (setting [7]) it was 25%; in assay [6] (setting [8]), 25%; in assay [6] (at 50.0 µM) it was 67.4%.
On to `O=C(O)Cc1nc2ccccc2[nH]1`, for which the growth inhibition is 1% in assay [1] (setting [7]); 95% (active) in assay [1] (setting [8]); 25.9% in assay [1] (at 50.0 µM); 9% in assay [2] (setting [7]); 70% (active) in assay [2] (setting [8]); 51.2% in assay [2] (at 50.0 µM). For the same molecule, the growth inhibition is 14% in assay [3] (setting [7]); 99% (active) in assay [3] (setting [8]); 2.85% in assay [3] (at 50.0 µM); 0% in assay [4] (setting [7]); 34% in assay [4] (setting [8]); 14.8% in assay [4] (at 50.0 µM). The growth inhibition is 1% in assay [5] (setting [7]); 98% (active) in assay [5] (setting [8]); -3.2% in assay [5] (at 50.0 µM); 2% in assay [6] (setting [7]); 99% (active) in assay [6] (setting [8]); 3.05% in assay [6] (at 50.0 µM).
On to `FC(F)(F)c1[nH]nc(-c2cc3ccccc3o2)c1N=NN1CCOCC1`, for which the growth inhibition is 99% (active) in assay [1] (setting [7]); 99% (active) in assay [1] (setting [8]); 99.2% (active) in assay [1] (at 50.0 µM); 100% (active) in assay [2] (setting [7]); 99% (active) in assay [2] (setting [8]); 99.5% (active) in assay [2] (at 50.0 µM). In addition, the growth inhibition is 100% (active) in assay [3] (setting [7]); 99% (active) in assay [3] (setting [8]); 99.5% (active) in assay [3] (at 50.0 µM); 99% (active) in assay [4] (setting [7]); 99% (active) in assay [4] (setting [8]); 99.6% (active) in assay [4] (at 50.0 µM). Moreover, the growth inhibition in assay [5] (setting [7]) is 100% (active); in assay [5] (setting [8]), 99% (active); in assay [5] (at 50.0 µM), 99.5% (active); in assay [6] (setting [7]), 100% (active); in assay [6] (setting [8]), 99% (active); in assay [6] (at 50.0 µM), 99.5% (active).
Regarding `O=Nc1cc(-c2ccccc2)c2ccccc2c1O`, the growth inhibition is 14% in assay [1] (setting [7]); 86% (active) in assay [1] (setting [8]); -2.65% in assay [1] (at 50.0 µM); 14% in assay [2] (setting [7]); 96% (active) in assay [2] (setting [8]); 31.9% in assay [2] (at 50.0 µM). Besides, the growth inhibition was 6% in assay [3] (setting [7]); 93% (active) in assay [3] (setting [8]); -10.4% in assay [3] (at 50.0 µM); 15% in assay [4] (setting [7]); 97% (active) in assay [4] (setting [8]); 97.5% (active) in assay [4] (at 50.0 µM). For the same molecule, the growth inhibition was 22% in assay [5] (setting [7]); 95% (active) in assay [5] (setting [8]); 97.4% (active) in assay [5] (at 50.0 µM); 23% in assay [6] (setting [7]); 96% (active) in assay [6] (setting [8]); 2.45% in assay [6] (at 50.0 µM).
As for `CN1CCN(CCOC(=O)N2c3ccccc3Sc3ccccc32)CC1`, the growth inhibition in assay [1] (setting [7]) was 1%; in assay [1] (setting [8]) it was 1%; in assay [1] (at 50.0 µM), 9.45%; in assay [2] (setting [7]), 2%; in assay [2] (setting [8]) it was -2%; in assay [2] (at 50.0 µM), -13.2%. The growth inhibition in assay [3] (setting [7]) was -1%; in assay [3] (setting [8]) it was 2%; in assay [3] (at 50.0 µM), 45.5%; in assay [4] (setting [7]), 0%; in assay [4] (setting [8]), 1%; in assay [4] (at 50.0 µM), -13.9%. The growth inhibition is -2% in assay [5] (setting [7]); -4% in assay [5] (setting [8]); 15.6% in assay [5] (at 50.0 µM); -4% in assay [6] (setting [7]); -3% in assay [6] (setting [8]); 4.4% in assay [6] (at 50.0 µM).
In the case of `O=C(CNC(=O)C(CSCc1ccccc1)NC(=O)OCc1ccccc1)Oc1c(Cl)c(Cl)c(Cl)c(Cl)c1Cl` (configuration not stated), the growth inhibition was 10% in assay [1] (setting [7]); 34% in assay [1] (setting [8]); 46.9% in assay [1] (at 50.0 µM); 8% in assay [2] (setting [7]); 30% in assay [2] (setting [8]); 61.9% in assay [2] (at 50.0 µM). Besides, the growth inhibition is 2% in assay [3] (setting [7]); 30% in assay [3] (setting [8]); 68.8% in assay [3] (at 50.0 µM); 3% in assay [4] (setting [7]); 20% in assay [4] (setting [8]); 25.6% in assay [4] (at 50.0 µM). Also, the growth inhibition was -4% in assay [5] (setting [7]); 13% in assay [5] (setting [8]); 15.9% in assay [5] (at 50.0 µM); 9% in assay [6] (setting [7]); 51% in assay [6] (setting [8]); 66.4% in assay [6] (at 50.0 µM).
